# Experimental data taken from PubChem BioAssay AID624331 (National Center for Advancing Translational Sciences (NCATS), 2012).
# Records with an inconclusive call do not appear. The source made the active and inactive calls. Calls come from the whole dose curve; as a rule, active = well fitted activation curve with a large enough effect; inconclusive = small, poorly fitted or top-dose-only effect; inactive = no such curve, though single readings can be large or run the other way.
# Experiment: qHTS assay for re-activators of p53 using a Luc reporter: Hit Validation with no p53 Expressed; for activity change, positive = activation: 0% is about no effect
# Conditions: p53-null cells, luciferase reporter counter-screen; series mostly up to 46.1 µM; activity change, positive = activation: at the top concentration
# Method in brief: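 Without p53 expression, cells (1000/well, Opti-MEM + 10% FBS) were exposed 24 h at 37 deg C to compounds in a 1:5 series from 10 mM stock (top 46.1 µM in well). Luminescent signal read 10 min after Amplite addition; actives flag unspecific activation.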
# Potency is the fitted concentration of half-maximal effect.
SMILES,"activity change, positive = activation",Potency
CC(=O)NC1=C(Nc2ccc(N(C)C)cc2)C(=O)c2ccccc2C1=O,47.3% (inactive),–
N/C(=N\OC(=O)c1ccccc1Cl)c1ccc(Cl)cc1,46.8% (inactive),–
C/C(=N\NC(=S)NC1CCCCC1)c1ccccc1,-26.8% (inactive),–
C=Cc1ccc(Cn2c(=O)n(CCCOC)c(=O)c3sccc32)cc1,-29.1% (inactive),–
Cc1ccc2cc(C#N)c(NCc3ccco3)nc2c1,-25.2% (inactive),–
COc1ccc(-c2nc(-c3ccc(NC(=O)c4ccncc4)cc3)no2)cc1OC,-26.6% (inactive),–
Cc1cccc(NC2SC(=O)N(c3ccccc3)C2=O)c1 (centres undefined),-20.2% (inactive),–
Nc1nc2ccc(N3CCOCC3)cc2s1,-16.9% (inactive),–
C=CCNc1nc(-c2cc3ccccc3o2)cs1,35.2% (inactive),–
CC(C)C(=O)Nc1ccc(-c2nc3cccnc3o2)cc1,20.2% (inactive),–
COc1ccc(-c2cc(C(F)(F)F)nc(-n3ccnc3C)n2)cc1,-11.3% (inactive),–
COc1ccc(NC(=S)NC(=NS(=O)(=O)c2ccc(Cl)cc2)c2ccccc2)cc1,42.3% (inactive),–
CC1(C)NC(=O)N(CC(=O)N2CCN(S(=O)(=O)c3ccccc3C(F)(F)F)CC2)C1=O,12.1% (inactive),–
CCN1CCN(CC(=O)Nc2nc3ccc(C)cc3s2)CC1,15.7% (inactive),–
CC(C)c1ccc2oc(-c3ccc(N)cc3)nc2c1,-8.62% (inactive),–
CCCCNc1ncnc2c1cnn2-c1ccccc1,-0.0123% (inactive),–
O=c1cc(-c2ccc3c(c2)OCCO3)oc2ccc(Cl)cc12,15% (inactive),–
CC(C)OC(=O)CCCCCN1C(=O)CSC1=S,-21.6% (inactive),–
CS(=O)(=O)N1CCC(C(=O)Nc2cc(Cl)c(Cl)cc2Cl)CC1,29.4% (inactive),–
O=C(Nc1ccc(F)cc1F)c1cc2nc3c(c(C(F)(F)F)n2n1)CCCC3,–,5.8 µM (active)

SMILES,"activity change, positive = activation",Potency
O=c1sc(/C=N/Nc2ccccc2)c(Cl)n1Cc1ccccc1,-13.4% (inactive),–
CCOC(=O)c1c(C)[nH]c(C(=O)CSc2ccccc2)c1C,14.4% (inactive),–
CC(C)c1ccc(NC(=S)NN2CCOCC2)cc1,-15.3% (inactive),–
Cc1nonc1NCn1nnc2ccccc21,2.44% (inactive),–
Cc1ccc(C(=O)CC(Nc2ccc(F)cc2)c2ccccc2)cc1 (centres undefined),78.9% (inactive),–
Nc1nonc1-n1nnc(C(=O)N/N=C/c2ccc(Br)cc2)c1CSC1=NCCS1,-5.67% (inactive),–
c1ccc(-c2cn3c(n2)SCC3)cc1,-24.5% (inactive),–
C/C(=N/NC(=S)Nc1ccccc1)c1ccc2c(c1)OCO2,4.43% (inactive),–
c1ccc(-c2cn3nc(-c4ccccc4)cnc3n2)cc1,50.2% (inactive),–
CCOC(=O)c1ccc2ncc(C(=O)OCC)c(NCc3ccco3)c2c1,-11.3% (inactive),–
COc1ccc(NC(=O)CN(C)CC(=O)Nc2ccccc2SC)cc1,-37.7% (inactive),–
Cc1csc(NC(=O)/C=C/c2ccco2)n1,21.2% (inactive),–
COc1cc(N=c2c([N+](=O)[O-])nn(-c3ccc4c(c3)OCCO4)n2O)cc(OC)c1,65.3% (inactive),–
CCOC(=O)N/N=C\c1ccc(C)s1,10.1% (inactive),–
Nc1c(C(=O)CSc2nc3ccccc3o2)c(=O)[nH]c(=O)n1C1CC1,-8.39% (inactive),–
O=C(COC(=O)c1cccnc1Cl)Nc1ccc(N2CCCCC2)cc1,-51.2% (inactive),–
Cc1cccc(Nc2cc(=O)[nH]c(=O)[nH]2)c1C,-22.6% (inactive),–
N#Cc1cc2c(nc1SCC(=O)Nc1nccs1)CCCCC2,73.5% (inactive),–
O=C(Nc1ccc(-c2nc3cc(Cl)ccc3c(=O)o2)cc1)c1ccco1,-27.4% (inactive),–
